PostGolgi ctrl – inhibits growth of the yeast control strain; efflux-deficient yeast background strain, growth absorbance A615, 16 h; inhibition, % at 10 µM; actives 5% (n = 98,000); AID 738
CYP2C19 inh – human CYP2C19 inhibition; actives 21% (n = 96,000); P33261; CYP2C19 Supersomes, luciferin-H EGE luminescence, 30 min; AID 778; inhibition, % at 5 µM;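 active means CYP2C19 inhibition above a set limit at 5 µM in the primary screen, cut at about 50% in these data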;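 further: plate controls were negative control wells for no effect and 2.5 mM tranylcypromine positive control for full effect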
CYP2C19 activ – cytochrome P450 2C19 (human) activation. 96,000 tested, under 10 active. P33261. activation factor at 5 µM. recombinant CYP2C19, luciferin-H EGE luminescence; active compounds read high; 0 = fully inhibited enzyme, 1 = untreated enzyme;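 active means activation factor of at least 2 at 5 µM in the primary screen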;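 further: 0 = wells with 2.5 mM tranylcypromine and 1 = vehicle-only wells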
CYP2C9 activ – activators of human CYP2C9; AID 1024; activation factor at 5 µM; actives 1.4% (n = 96,000); recombinant CYP2C9, luciferin-H conversion, luminescence; active compounds read high; factor 1 = untreated enzyme, 0 = blocked; P11712;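 active means activation factor of 2 or more for CYP2C9 at a 5 µM dose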;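 further: 0 = sulfaphenazole-blocked wells and 1 = vehicle-only wells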
Target sequence (P11712 whole entry, looked up): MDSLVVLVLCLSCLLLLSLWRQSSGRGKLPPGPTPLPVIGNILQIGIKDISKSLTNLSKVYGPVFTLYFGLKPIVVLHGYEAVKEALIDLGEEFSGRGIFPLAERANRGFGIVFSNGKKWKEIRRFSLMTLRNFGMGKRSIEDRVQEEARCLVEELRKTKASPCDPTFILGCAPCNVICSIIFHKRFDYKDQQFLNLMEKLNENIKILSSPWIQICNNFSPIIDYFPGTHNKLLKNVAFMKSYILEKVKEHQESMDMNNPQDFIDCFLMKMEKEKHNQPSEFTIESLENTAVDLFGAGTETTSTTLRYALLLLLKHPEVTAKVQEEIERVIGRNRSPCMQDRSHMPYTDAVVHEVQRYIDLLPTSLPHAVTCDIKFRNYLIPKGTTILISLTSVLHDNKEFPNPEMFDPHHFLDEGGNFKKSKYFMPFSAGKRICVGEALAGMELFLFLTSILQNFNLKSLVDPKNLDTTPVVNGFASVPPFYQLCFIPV
CYP2C9 inh – human CYP2C9 inhibition. CYP2C9 Supersomes, luciferin-H conversion, luminescence. inhibition, % at 5 µM. actives 20% (n = 96,000). AID 777;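 active means blocking of liver enzyme CYP2C9 beyond about 50% at 5 µM, limit read from the data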
PostGolgi yeast – growth inhibition of a yeast mutant, post-Golgi transport screen; post-Golgi transport phenotypic cell assay; actives 0.9% (n = 98,000); inhibition, % at 10 µM; AID 739;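 further: yeast cells grown in 1536-well plates; yeast grown about 18 h at 30C before absorbance read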
The depositor's hits bear a star; . = no result shown. This is a sample that favours compounds with a hit; in the whole collection about 32% have one here. Unless noted, no stated cut-off is given here; in the data, active means inhibition above about 30%; inactive means the rest.

SMILES	PostGolgi ctrl	CYP2C19 inh	CYP2C19 activ	CYP2C9 activ	CYP2C9 inh	PostGolgi yeast
CCc1cccc(NC(=O)CCSCCC(=O)Nc2cccc(CC)c2)c1	2	23	0.8	0.4	62*	-8
N#C/C(=C\c1c(N2CCC(C(N)=O)CC2)nc2ccccn2c1=O)S(=O)(=O)c1ccccc1	14	26	0.7	0.2	79*	14
COc1ccc(Br)cc1S(=O)(=O)n1ccnc1C	-1	99*	0	2.4*	-142	-11
COc1cc(OC)cc(-c2cc(N)n(S(=O)(=O)Cc3ccccc3)n2)c1	12	43	0.6	0.1	87*	2
CC(C)c1nc2sc3c(NCc4ccccc4)ncnc3c2c2c1COC(C)(C)C2	-3	-10	1.1	1	-4	14
CC(=O)c1cccc(NC(=O)C=C(C)C)c1	17	11	0.9	1.1	-7	-5
COc1ccc(Cn2nnnc2C(c2ccccn2)N2CCN(c3cc(Cl)ccc3C)CC2)cc1 (configuration not stated)	13	98*	0	0.1	88*	11
Cc1cccc(Cn2cnc3ccccc32)c1	9	84*	0.2	0.5	53*	3
CC(C)C(c1nnnn1C1CCCC1)N1CCN(C(=O)c2ccco2)CC1 (configuration not stated)	12	5	1	0.5	50*	3
COc1cc(C=O)ccc1OCCOCCOc1cc(C)ccc1Cl	1	50	0.5	0.5	52*	1
O=C(COc1ccc2c(c1)CCC2)N1CCc2ccccc21	5	3	1	1.4	-42	-8
CS(=O)(=O)N1CCCC(C(=O)NCCCN2CCOCC2)C1 (configuration not stated)	0	-2	1	1	-1	-11
CC(NC(=O)Nc1ccccc1)C(c1cccs1)N1CCOCC1 (configuration not stated)	-5	.	.	.	.	-1
CCC(CC)NC(=O)COC(=O)c1ccc(OCC(=O)Nc2ccccc2OC)c(OC)c1	-4	71*	0.3	0.6	44	4
CSc1nc(N)c2c3c(sc2n1)COC(C(C)C)C3 (configuration not stated)	9	94*	0.1	0.9	12	-5
COc1cc2c(cc1OC)-c1nc3ccccc3c(=O)n1C(C)(C)C2	29	26	0.7	0.4	56*	0
Cc1noc(/C=C/N(C)C)c1S(=O)(=O)N1CCCC(C(=O)N2CCCCC2)C1 (configuration not stated)	8	3	1	0.4	58*	-10
Cc1nn2c(-c3cccc(NC(=O)CSc4nc5ccccc5o4)c3)nnc2c2ccccc12	14	98*	0	0.1	92*	2
O=C(Nc1ccc2c(c1)OCCO2)c1ccc(S(=O)(=O)N2CCCCC2)cc1	4	29	0.7	0.3	70*	-1
Cc1ccc(NC(=S)NCCc2c[nH]c3ccccc23)cc1	1	86*	0.1	0.8	19	2
CCOC(=O)C1CCN(C(=O)COc2ccc(S(=O)(=O)NC(C)C)cc2)CC1	-6	8	0.9	0.8	18	14
O=C(COC(=O)C12CC3CC(CC(C3)C1)C2)NC12CC3CC(CC(C3)C1)C2	33*	23	0.8	0.8	18	13
COc1ccc(-c2nnc(SCC(=O)Nc3ccccc3)n2C)cc1	-6	11	0.9	0.8	20	2
CCn1ncc(/C=N/N=C2\CCC3C4CCc5cc(O)ccc5C4CCC23C)c1C (configuration not stated)	-2	48	0.5	0.2	80*	-5
COc1ccccc1OCCOCCn1cnc2ccccc2c1=O	-3	67*	0.3	1.2	-18	2
SMILES	PostGolgi ctrl	CYP2C19 inh	CYP2C19 activ	CYP2C9 activ	CYP2C9 inh	PostGolgi yeast
Cc1c(C(=O)c2no[n+]([O-])c2C(=O)c2cnn(C)c2C)cnn1C	-3	38	0.6	0.7	27	0
CCCCOP(=O)(c1ccc(N(C)C)cc1)C(O)c1ccccc1F (configuration not stated)	2	34	0.7	1	5	-6
CC1CCCC(C)N1C(=O)CSc1nc2ccccc2s1 (configuration not stated)	27	86*	0.1	0.4	61*	-1
CC(=O)Nc1nc(COc2ccc3ccccc3c2)cs1	16	37	0.6	1.1	-13	-9
C/C(Nc1ccccc1)=C(/C#N)C(N)=O	0	-7	1.1	1.2	-17	-3
CCCc1nnc(NC(=O)c2c(O)c3cccc4c3n(c2=O)CCC4)s1	.	12	0.9	0.6	36	.
CC(C)(C)SCCNC(=O)CN(c1ccc(F)c(Cl)c1)S(C)(=O)=O	0	-5	1.1	0.9	9	-7
CCCCN(C)C(=O)C(Cc1ccccc1)NS(=O)(=O)c1ccc2c(c1)c(=O)n(C)c(=O)n2C (configuration not stated)	13	6	0.9	0.7	28	-1
O=C(O)CC(C(=O)OCCOc1ccccc1)N1CCOCC1 (configuration not stated)	4	4	1	0.8	15	2
CCC1(C)Cc2c(c(=O)n(-c3ccccc3)c3ncnc(N)c23)CO1 (configuration not stated)	2	-15	1.2	1	-4	10
O=C(NC(=S)NCCN1CCOCC1)c1ccc(Cl)cc1Cl	-12	47	0.5	1.1	-8	12
Cc1ccc2nc(NC(=O)CSc3nc4ccccc4o3)sc2c1	-5	45	0.5	0.4	55*	-5
CCc1nnc(NC(=O)CSc2nnc(-c3ccoc3C)n2-c2cccc(C)c2)s1	9	37	0.6	0.5	54*	-7
Oc1c(C=Nc2cccnc2)sc2ccccc12	31*	2	1	1	5	3
O=C(Nc1ccccc1)/C(=C/c1ccccc1)c1ccccc1	40*	.	.	.	.	-6
COc1cc(NC(=O)c2cccs2)cc(OC)c1	9	23	0.8	0.8	21	13
CCOC(=O)c1oc2nc(CC(C)C)c3c(c2c1N)CCC3	25	23	0.8	1.1	-9	3
O=S(=O)(/C=C/c1ccccc1)N1CCN(c2cccc(Cl)c2)CC1	8	93*	0.1	0.2	76*	-4
O=C(OCC1OC(n2cnc3c(N(C(=O)c4ccccc4)C(=O)c4ccccc4)ncnc32)C(O)C1F)c1ccccc1 (configuration not stated)	8	80*	0.2	0.1	94*	-6
C/C(NC1CCCCC1)=C(/C#N)C(=O)NCCN1CCOCC1	20	7	0.9	0.9	8	6
Cc1ccccc1C(=O)O/N=C1\CCS(=O)(=O)c2sccc21	9	3	1	1	2	1
Cn1c(=O)oc2cc(S(=O)(=O)NCCN3CCCCCC3)ccc21	-12	15	0.9	1	0	-2
Cc1ccc(S(=O)(=O)NC(C)(C)CSc2nncn2N)cc1	16	59*	0.4	1.1	-10	4
CCCn1c(NCc2cc(OC)ccc2OC)nc2ccccc21	2	68*	0.3	0.7	28	-8
